From PubChem BioAssay (Tox21) come the findings set out here.

Inconclusive results are not listed. Entries that show only a call come without a potency. The source made the active and inactive calls. Calls come from the whole dose curve; as a rule, active = well fitted inhibition curve with a large enough effect in the signal ratio in the repeat runs, with a control signal flat; inconclusive = weak or mixed curves, or effect the other way; inactive = flat fitted curve, though single readings scatter; the % refers to the signal ratio.
Potency is the fitted concentration of half-maximal effect.

This assay deals with D(2) dopamine receptor (Homo sapiens) (UniProt P14416). In words: Dopamine D2 receptor (DRD2) small molecule antagonists, cell-based qHTS assay (AID 1963595). The following applies: HEK293-DRD2 cAMP HTRF antagonist mode; series mostly up to 92.4 µM. From the text: National Center for Advancing Translational Sciences [NCATS]
D(2) dopamine receptor (Homo sapiens), sequence (P14416 whole entry, looked up): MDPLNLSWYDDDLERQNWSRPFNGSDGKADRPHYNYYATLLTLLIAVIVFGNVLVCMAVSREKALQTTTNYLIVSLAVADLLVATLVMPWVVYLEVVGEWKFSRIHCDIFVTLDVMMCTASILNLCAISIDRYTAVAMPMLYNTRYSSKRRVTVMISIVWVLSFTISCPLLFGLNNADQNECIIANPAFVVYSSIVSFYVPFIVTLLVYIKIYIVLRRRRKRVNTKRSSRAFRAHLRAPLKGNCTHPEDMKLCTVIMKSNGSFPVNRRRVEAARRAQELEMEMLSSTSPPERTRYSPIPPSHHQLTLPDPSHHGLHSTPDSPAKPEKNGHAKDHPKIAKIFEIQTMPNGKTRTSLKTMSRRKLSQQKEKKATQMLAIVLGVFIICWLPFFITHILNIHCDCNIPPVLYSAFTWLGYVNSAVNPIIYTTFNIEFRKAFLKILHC
Division of Preclinical Innovation [DPI]
U.S. Environmental Protection Agency [EPA]
National Institutes of Environmental Health Sciences [NIEHS]
National Toxicology Program [NTP]
U.S. Food and Drug Administration [FDA]
DRD2 is the D2 subtype of the dopamine receptor, which is coupled to Gi subtype of G protein-coupled receptor. This G protein-coupled receptor inhibits adenylyl cyclase activity. The DRD2-HEK293 cell line stably expressing D2 dopamine receptor can be used for screening agonists and antagonists of interactions between D2 and its ligands. The Hek293-DRD2 cAMP assay is based on HTRF technology. It measures changes of cAMP accumulation in response to Gi coupled GPCR activation or inhibition.
Tox21 Assay Protocol Summary:
DRD2-Hek293 cells were dispensed at 600 cells/3uL/well in 1536-well white plates using a Multidrop Dispenser. After the assay plates were incubated at a 37 C/5% CO2 incubator for 24 h, 1 uL of Ro20-1724 at final concentration of 0.1 mM was transferred to the assay plate by a Flying Reagent Dispenser. Following Ro20-1724 addition, 23 nL of compound dissolved in DMSO, positive controls or DMSO only was added to the assay plates via Wako pintool station. The assay plates were incubated at room temperature for 10 min. Next, 1 uL of mixture of NKH477 (final concentration at 200 nM) and quinpirole (final concentration at 12 nM) was added into the plates. After the assay plates were incubated at room temperature for an additional 30 min, 2.5 ul/well of cAMP-d2 and 2.5 ul/well of anti-cAMP-cryptate were added respectively into the assay plates using a Flying Reagent Dispenser. The plates were incubated at room temperature for 1 h. The fluorescence intensity in the plates was measured at 340 nm excitation and 665 & 620 nm emission by an Envision plate reader.
On the technique in general: In qHTS, concentration-response curves come from the screen itself.
As for `N#Cc1ccc(N(CC(N)=O)CC(F)(F)F)cc1C(F)(F)F`, the Potency result was “inactive”. As for `O=C(Nc1ccc2[nH]ccc2c1)c1cc2cc(F)ccc2n1Cc1cccc(F)c1`, the Potency result was “inactive”.

As for `ClCc1ccccc1Cl`, the Potency result was “inactive”. The value for `CC(=O)C(Cl)(Cl)Cl` was “inactive”.

Consider `O=C(CBr)OCc1ccccc1`, for which the Potency entry was “inactive”. Regarding `CCC1(c2ccccc2)C(=O)N(COC)C(=O)N(COC)C1=O`, the Potency entry is “inactive”.

Turning to `C[C@]12Cc3nonc3C[C@@H]1CC[C@@H]1[C@@H]2CC[C@@]2(C)[C@H]1CC[C@]2(C)O`, the Potency result is “inactive”. In the case of `CCOP(=S)(OCC)OC(Cl)C(Cl)(Cl)Cl` (stereo not given), the Potency result was “inactive”.

With `CC(Cl)(Cl)[N+](=O)[O-]`, the Potency entry is “inactive”. To `Oc1ccc2c3c1O[C@H]1[C@@H](O)C=C[C@H]4[C@@H](C2)NCC[C@@]341` belongs “inactive”; to `CCCCCCCCCC[N+](C)(C)CCCCCCCCCC`, 27.3 µM (active); to `N#CCCSCCC#N`, “inactive”. The value for `Clc1ccc(-c2ccc(Cl)c(Cl)c2Cl)c(Cl)c1Cl` was “inactive”; that for `Oc1ccc2ccc3cccc4ccc1c2c34` was “inactive”; that for `O=NN1CCN(N=O)CC1` was “inactive”. To `CCCCC(CC)COC(=O)OOC(C)(C)C` (stereo not given) belongs “inactive”; to `CC(=O)[O-].CC(=O)[O-].O.O.[Zn+2]`, “inactive”. For `CC(C)C(Br)C(=O)NC(N)=O` (stereo not given), the Potency result was “inactive”. Take `COP(=O)(OC)OC(Br)C(Cl)(Cl)Br` (stereo not given): the Potency entry is “inactive”. To `O=NN(CCO)CCO` belongs “inactive”; to `CCC(C)c1cc(C(C)(C)C)cc(-n2nc3ccccc3n2)c1O` (stereo not given), “inactive”. The value for `COc1nn(C(=O)NS(=O)(=O)c2ccccc2OC(F)(F)F)c(=O)n1C` was “inactive”.

Consider `ClCCCCCCCl`, for which the Potency result is “inactive”. For the molecule `CCNc1nc(NC(C)C(C)C)nc(SC)n1` (stereo not given), the Potency entry was “inactive”. On to `CC(C)c1c(CN(C)C(C)Cc2ccccc2)n(C)n(-c2ccccc2)c1=O` (stereo not given), for which the Potency entry is “inactive”. To `O=[N+]([O-])c1ccc2ccc3cccc4ccc1c2c34` belongs “inactive”. For the molecule `C1CCNCC1`, the Potency result is “inactive”. As for `CC(C)(C)c1ccc(OP(=O)(Oc2ccccc2)Oc2ccccc2)cc1`, the Potency result is “inactive”.

For `Cc1ccc(OP(=O)(Oc2ccccc2)Oc2ccccc2)cc1`, the Potency result is “inactive”. The value for `CS/C(C)=N/OC(=O)N(C)SN(C)C(=O)O/N=C(\C)SC` was “inactive”; that for `C=CC(=O)OCC(C)O` (stereo not given) was “inactive”; that for `CCCCOP(=O)(O)OCCCC` was “inactive”. The value for `CCN(CC)C(=O)N[C@@H]1C=C2c3cccc4[nH]cc(c34)C[C@@H]2N(C)C1` was “inactive”. To `CC(CCc1ccccc1)NC(C)C(O)c1ccc(O)cc1` (stereo not given) belongs 16.8 µM (active); to `CN1CCc2cc3c(cc2C1O)OCO3` (stereo not given), “inactive”.

Turning to `c1cc(OCC2CO2)ccc1Cc1ccc(OCC2CO2)cc1` (stereo not given), the Potency result was “inactive”. As to `O=C(O)CC(Cl)C(=O)O` (stereo not given), the Potency result is “inactive”. For `CC(C)(C)C(O)C(Oc1ccc(-c2ccccc2)cc1)n1cncn1` (stereo not given), the Potency result was “inactive”. To `NNCCO` belongs “inactive”.

For the molecule `CC[C@H](C)[C@H]1O[C@]2(C=C[C@@H]1C)C[C@@H]1C[C@@H](C/C=C(\C)[C@@H](O[C@H]3C[C@H](OC)[C@@H](O[C@H]4C[C@H](OC)[C@@H](O)[C@H](C)O4)[C@H](C)O3)[C@@H](C)/C=C/C=C3\CO[C@@H]4[C@H](O)C(C)=C[C@@H](C(=O)O1)[C@]34O)O2`, the Potency result was “inactive”.
